Results taken from the supplement of paper PMC11732987, “Enantioselective OTUD7B fragment discovery through chemoproteomics screening and high-throughput optimisation” (Communications Chemistry, 2025).

Columns and labels:
Test in all cases: log2 ratio of Biotin-Ahx-Ub-VS probe labelling (fragment/DMSO); higher = less target engagement (more negative = stronger competition), active = hit call of the paper (q ≤ 0.05, log2 ratio ≤ -1)
Conditions in all cases: compound concentration: 200 uM; treatment time: 3 h
USP42 = biological target: T1, USP42 (UniProt Q9H9J4)
T1 sequence (whole entry): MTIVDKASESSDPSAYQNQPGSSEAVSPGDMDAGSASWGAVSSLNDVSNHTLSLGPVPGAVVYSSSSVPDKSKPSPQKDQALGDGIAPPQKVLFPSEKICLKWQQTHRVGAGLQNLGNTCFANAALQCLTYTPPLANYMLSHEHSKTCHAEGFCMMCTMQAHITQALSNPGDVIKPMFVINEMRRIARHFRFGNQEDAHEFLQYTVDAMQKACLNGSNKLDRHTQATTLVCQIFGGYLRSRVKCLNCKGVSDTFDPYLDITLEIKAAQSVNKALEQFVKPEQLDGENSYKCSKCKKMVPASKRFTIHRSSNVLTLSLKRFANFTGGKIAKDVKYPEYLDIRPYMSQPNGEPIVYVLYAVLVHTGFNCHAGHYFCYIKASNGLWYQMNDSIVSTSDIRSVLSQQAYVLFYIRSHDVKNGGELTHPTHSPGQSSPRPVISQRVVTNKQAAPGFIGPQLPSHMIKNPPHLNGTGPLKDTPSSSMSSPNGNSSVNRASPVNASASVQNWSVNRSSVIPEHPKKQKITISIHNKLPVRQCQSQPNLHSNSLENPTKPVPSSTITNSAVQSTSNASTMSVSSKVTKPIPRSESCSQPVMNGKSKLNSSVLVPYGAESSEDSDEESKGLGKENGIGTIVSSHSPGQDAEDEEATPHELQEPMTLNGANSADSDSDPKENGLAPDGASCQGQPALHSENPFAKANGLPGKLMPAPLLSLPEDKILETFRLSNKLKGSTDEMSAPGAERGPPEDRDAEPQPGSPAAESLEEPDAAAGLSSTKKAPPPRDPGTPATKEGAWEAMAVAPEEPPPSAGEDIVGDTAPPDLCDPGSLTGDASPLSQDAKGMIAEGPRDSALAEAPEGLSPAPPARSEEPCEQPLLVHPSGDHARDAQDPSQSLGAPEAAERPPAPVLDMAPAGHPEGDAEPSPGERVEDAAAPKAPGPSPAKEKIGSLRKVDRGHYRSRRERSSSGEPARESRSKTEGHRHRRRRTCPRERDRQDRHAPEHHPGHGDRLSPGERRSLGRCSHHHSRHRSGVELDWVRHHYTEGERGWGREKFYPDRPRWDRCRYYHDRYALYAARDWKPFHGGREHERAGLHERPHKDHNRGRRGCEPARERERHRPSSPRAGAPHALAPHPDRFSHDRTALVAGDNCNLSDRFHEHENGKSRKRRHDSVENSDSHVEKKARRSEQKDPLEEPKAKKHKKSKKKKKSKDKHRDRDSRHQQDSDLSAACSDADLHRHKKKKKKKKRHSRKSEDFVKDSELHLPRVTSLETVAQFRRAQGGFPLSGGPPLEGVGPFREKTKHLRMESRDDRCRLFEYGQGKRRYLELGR
Method in brief: (§1)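 Fragment (200 µM) or vehicle was incubated for 3 h with triplicate HEK293T lysate samples of 495 µg, which were then treated with Biotin-Ahx-Ub-VS at 0.5 µM final for 1 h. Labelled DUBs were enriched on NeutrAvidin, digested with LysC and trypsin, and analysed by diaPASEF LC-MS/MS. Values are average log2 fragment/vehicle ratios from an unpaired t-test on global-median-normalised Spectronaut label-free quantities, using proteins with ≥2 unique peptides.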

USP46 = USP46 (UniProt P62068)
Method in brief: as §1

USP47 = biological target: T2, USP47 (UniProt Q96K76)
T2 sequence (whole entry): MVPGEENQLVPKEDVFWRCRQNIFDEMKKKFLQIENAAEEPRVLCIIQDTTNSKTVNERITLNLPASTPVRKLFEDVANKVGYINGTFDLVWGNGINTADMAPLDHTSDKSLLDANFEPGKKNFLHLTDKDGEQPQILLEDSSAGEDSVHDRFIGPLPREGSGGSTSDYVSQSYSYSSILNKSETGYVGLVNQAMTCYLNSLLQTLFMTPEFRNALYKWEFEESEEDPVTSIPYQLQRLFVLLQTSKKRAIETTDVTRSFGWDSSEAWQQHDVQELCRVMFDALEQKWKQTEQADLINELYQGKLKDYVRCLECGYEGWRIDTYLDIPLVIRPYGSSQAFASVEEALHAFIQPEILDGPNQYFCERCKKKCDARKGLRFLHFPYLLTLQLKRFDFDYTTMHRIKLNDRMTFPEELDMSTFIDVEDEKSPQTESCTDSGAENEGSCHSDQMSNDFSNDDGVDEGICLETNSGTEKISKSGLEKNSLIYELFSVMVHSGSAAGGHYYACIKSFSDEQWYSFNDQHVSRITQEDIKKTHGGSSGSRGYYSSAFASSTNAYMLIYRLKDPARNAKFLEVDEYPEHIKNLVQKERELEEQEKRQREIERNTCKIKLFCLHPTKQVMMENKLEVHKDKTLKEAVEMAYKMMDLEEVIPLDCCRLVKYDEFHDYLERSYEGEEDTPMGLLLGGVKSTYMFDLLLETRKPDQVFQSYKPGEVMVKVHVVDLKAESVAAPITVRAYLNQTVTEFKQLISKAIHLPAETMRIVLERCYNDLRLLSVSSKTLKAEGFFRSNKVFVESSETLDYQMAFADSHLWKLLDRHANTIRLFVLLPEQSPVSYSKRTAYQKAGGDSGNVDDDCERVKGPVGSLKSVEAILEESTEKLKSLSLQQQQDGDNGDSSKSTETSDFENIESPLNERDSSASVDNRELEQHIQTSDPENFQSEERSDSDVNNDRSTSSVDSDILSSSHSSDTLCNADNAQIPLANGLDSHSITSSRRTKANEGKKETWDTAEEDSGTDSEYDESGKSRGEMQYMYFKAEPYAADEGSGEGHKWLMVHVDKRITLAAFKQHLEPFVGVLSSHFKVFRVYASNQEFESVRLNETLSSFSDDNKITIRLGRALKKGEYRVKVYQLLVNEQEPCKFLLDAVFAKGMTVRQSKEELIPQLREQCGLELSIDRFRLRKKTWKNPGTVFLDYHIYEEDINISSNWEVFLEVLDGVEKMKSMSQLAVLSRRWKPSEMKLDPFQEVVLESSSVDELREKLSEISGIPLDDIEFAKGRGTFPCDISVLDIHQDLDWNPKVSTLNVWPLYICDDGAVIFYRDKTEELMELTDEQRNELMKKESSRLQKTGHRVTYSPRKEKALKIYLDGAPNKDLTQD
Method in brief: as §1

USP48 = biological target: T3, USP48 (UniProt Q86UV5)
T3 sequence (whole entry): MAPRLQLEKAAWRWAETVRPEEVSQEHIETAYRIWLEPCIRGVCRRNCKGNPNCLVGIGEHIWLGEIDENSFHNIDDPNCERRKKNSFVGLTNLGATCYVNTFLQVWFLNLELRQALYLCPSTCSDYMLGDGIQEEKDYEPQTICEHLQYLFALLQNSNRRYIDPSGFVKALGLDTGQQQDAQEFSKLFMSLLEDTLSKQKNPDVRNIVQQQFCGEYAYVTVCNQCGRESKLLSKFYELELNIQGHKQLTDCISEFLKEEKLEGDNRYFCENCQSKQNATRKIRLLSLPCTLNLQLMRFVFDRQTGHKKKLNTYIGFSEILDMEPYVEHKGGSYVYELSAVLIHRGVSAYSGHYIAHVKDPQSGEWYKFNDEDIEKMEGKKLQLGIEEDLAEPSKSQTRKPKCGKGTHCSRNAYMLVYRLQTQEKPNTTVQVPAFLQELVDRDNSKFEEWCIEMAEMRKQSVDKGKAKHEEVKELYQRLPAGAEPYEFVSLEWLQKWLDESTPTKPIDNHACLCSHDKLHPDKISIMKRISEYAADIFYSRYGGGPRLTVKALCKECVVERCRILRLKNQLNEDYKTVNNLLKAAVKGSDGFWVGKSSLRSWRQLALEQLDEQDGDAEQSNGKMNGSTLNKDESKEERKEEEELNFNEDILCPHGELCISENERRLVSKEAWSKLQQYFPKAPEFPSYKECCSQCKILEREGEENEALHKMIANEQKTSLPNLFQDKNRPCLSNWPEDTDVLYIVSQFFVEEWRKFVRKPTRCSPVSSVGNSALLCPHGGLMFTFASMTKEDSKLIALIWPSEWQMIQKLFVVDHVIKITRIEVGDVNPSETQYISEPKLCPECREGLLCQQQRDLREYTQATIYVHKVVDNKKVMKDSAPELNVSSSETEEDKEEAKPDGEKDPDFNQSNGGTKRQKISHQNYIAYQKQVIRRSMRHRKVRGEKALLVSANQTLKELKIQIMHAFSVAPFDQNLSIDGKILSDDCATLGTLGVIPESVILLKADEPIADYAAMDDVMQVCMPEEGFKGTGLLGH
Method in brief: as §1

USP5 = biological target: T4, USP5 (UniProt P45974)
T4 sequence (whole entry): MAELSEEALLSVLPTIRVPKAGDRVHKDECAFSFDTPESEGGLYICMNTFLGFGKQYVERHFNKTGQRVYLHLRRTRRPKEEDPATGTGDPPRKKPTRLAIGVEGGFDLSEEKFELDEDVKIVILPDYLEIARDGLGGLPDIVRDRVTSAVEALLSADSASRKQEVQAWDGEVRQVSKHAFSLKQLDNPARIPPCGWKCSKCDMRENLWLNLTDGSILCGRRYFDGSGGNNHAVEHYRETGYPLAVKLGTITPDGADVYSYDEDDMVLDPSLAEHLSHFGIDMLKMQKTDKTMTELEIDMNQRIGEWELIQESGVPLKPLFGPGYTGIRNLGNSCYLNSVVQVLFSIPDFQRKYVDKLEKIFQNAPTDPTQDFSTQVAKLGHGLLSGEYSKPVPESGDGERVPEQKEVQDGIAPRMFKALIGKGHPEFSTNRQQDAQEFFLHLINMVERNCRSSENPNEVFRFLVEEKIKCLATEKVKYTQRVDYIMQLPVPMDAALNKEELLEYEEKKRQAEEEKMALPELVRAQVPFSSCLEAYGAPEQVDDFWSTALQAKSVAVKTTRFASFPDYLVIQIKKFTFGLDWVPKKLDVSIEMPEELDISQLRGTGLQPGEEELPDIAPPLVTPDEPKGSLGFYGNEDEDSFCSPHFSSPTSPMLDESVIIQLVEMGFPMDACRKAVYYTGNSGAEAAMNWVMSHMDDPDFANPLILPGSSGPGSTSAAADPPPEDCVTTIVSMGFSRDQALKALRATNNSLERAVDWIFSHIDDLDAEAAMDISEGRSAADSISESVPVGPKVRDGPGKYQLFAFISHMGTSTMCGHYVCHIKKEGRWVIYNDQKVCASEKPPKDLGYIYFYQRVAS
Method in brief: as §1

USP54 = USP54 (UniProt Q70EL1)
Method in brief: as §1

USP7 = USP7 (UniProt Q93009)
Method in brief: as §1

USP8 = biological target: T5, USP8 (UniProt P40818)
T5 sequence (whole entry): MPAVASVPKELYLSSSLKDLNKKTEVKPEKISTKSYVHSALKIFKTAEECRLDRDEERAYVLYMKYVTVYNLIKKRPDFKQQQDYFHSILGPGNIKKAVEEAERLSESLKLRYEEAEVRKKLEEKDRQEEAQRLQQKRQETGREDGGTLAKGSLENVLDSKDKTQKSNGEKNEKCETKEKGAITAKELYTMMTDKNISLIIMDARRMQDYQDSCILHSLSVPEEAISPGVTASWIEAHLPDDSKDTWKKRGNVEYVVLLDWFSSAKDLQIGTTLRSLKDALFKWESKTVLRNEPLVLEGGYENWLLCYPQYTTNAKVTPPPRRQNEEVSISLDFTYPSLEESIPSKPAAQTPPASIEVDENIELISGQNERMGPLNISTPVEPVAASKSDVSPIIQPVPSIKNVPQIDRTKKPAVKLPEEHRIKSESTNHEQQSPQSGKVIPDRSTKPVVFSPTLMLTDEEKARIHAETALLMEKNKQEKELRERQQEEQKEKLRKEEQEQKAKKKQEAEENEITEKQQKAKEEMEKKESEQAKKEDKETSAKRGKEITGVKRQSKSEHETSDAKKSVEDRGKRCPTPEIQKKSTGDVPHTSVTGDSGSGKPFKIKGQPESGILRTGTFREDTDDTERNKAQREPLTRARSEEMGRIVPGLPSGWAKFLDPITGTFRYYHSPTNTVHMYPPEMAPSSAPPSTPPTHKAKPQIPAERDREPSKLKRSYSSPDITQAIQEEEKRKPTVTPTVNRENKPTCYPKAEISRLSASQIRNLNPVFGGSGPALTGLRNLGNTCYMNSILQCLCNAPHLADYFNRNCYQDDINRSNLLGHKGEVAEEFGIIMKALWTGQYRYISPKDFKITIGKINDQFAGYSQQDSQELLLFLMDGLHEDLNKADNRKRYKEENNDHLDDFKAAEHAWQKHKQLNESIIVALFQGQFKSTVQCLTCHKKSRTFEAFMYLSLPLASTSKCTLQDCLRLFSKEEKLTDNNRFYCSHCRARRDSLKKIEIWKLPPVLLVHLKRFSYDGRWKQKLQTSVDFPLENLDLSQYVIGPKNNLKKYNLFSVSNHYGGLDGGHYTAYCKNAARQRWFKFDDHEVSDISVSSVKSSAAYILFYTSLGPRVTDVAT
Method in brief: as §1

USP9X = USP9X (UniProt Q93008)
Method in brief: as §1

UniProt O00487 = biological target: UniProt O00487
Method in brief: as §1

Measured: log2 ratio of Biotin-Ahx-Ub-VS probe labelling

Sequence of USP9X (Q93008 whole entry): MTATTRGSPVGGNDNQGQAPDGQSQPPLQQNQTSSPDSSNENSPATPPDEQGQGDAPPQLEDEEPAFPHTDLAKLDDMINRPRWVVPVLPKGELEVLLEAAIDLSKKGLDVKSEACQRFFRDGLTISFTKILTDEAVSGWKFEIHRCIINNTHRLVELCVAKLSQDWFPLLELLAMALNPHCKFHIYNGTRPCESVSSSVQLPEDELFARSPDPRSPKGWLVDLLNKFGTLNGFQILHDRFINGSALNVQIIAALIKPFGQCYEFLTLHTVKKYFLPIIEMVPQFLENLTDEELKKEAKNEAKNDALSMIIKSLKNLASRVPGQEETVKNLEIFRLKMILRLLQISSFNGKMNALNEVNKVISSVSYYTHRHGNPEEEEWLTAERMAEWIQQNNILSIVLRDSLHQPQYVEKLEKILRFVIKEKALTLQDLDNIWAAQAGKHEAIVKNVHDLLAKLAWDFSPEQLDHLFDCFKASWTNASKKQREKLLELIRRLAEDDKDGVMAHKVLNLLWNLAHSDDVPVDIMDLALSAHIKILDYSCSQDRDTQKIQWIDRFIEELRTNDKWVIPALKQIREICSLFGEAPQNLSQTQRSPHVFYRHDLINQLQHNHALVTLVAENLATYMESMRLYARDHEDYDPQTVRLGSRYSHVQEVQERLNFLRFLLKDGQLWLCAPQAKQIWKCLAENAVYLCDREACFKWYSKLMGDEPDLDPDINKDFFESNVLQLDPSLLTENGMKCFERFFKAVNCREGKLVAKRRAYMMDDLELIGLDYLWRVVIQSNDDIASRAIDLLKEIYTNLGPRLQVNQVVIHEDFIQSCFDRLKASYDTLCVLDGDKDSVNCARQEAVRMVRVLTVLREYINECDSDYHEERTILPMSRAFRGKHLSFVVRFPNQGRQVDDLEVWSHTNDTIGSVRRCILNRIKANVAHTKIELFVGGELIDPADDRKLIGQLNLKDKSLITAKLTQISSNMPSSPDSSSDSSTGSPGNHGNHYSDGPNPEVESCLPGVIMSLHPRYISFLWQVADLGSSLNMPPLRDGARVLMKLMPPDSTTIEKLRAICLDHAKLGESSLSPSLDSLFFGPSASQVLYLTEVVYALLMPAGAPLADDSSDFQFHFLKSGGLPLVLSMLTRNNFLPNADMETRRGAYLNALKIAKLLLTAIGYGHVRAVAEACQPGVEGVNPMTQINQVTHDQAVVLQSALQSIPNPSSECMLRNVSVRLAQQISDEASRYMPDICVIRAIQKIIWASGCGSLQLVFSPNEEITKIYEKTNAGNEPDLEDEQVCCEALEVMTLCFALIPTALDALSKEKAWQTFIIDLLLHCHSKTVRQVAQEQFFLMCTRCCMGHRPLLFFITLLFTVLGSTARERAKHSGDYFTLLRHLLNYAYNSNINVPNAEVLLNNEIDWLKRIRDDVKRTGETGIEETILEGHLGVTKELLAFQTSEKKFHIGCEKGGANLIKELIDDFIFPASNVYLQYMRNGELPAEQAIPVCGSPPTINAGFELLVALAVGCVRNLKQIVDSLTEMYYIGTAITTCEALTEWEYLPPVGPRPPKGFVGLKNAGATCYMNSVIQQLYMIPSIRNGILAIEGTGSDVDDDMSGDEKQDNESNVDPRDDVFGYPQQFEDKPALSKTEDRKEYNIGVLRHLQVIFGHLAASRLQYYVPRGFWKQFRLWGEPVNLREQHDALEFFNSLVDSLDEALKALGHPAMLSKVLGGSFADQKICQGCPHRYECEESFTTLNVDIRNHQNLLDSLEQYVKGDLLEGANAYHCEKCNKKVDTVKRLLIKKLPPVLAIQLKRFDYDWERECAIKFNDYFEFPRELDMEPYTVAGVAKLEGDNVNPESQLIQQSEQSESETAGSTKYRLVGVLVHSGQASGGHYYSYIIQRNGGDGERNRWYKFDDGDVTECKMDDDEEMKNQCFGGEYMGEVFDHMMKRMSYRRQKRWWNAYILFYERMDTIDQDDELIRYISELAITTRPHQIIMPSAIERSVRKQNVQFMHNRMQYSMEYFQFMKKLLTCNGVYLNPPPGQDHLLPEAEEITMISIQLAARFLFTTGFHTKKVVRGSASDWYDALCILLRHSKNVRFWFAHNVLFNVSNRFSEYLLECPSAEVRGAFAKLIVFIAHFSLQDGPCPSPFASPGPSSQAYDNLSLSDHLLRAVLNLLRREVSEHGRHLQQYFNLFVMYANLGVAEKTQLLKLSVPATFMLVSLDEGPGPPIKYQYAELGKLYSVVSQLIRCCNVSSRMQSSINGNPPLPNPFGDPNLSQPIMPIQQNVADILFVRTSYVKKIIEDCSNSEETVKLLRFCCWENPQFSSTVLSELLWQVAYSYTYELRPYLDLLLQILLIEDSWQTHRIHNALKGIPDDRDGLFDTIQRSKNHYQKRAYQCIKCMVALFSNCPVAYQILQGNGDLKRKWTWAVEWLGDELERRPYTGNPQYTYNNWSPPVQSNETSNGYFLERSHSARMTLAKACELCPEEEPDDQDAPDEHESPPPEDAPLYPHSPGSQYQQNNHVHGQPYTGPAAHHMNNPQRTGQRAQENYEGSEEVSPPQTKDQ
Sequence of USP46 (P62068 whole entry): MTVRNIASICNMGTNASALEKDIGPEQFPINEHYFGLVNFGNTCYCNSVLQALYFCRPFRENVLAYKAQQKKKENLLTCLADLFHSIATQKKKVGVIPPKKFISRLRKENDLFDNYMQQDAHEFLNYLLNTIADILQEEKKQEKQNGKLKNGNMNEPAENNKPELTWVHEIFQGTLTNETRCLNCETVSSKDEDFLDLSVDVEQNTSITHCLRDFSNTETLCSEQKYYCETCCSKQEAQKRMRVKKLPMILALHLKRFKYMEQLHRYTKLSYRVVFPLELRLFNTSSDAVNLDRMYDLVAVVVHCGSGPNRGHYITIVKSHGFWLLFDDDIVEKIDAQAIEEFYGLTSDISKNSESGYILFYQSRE
Sequence of USP7 (Q93009 whole entry, looked up): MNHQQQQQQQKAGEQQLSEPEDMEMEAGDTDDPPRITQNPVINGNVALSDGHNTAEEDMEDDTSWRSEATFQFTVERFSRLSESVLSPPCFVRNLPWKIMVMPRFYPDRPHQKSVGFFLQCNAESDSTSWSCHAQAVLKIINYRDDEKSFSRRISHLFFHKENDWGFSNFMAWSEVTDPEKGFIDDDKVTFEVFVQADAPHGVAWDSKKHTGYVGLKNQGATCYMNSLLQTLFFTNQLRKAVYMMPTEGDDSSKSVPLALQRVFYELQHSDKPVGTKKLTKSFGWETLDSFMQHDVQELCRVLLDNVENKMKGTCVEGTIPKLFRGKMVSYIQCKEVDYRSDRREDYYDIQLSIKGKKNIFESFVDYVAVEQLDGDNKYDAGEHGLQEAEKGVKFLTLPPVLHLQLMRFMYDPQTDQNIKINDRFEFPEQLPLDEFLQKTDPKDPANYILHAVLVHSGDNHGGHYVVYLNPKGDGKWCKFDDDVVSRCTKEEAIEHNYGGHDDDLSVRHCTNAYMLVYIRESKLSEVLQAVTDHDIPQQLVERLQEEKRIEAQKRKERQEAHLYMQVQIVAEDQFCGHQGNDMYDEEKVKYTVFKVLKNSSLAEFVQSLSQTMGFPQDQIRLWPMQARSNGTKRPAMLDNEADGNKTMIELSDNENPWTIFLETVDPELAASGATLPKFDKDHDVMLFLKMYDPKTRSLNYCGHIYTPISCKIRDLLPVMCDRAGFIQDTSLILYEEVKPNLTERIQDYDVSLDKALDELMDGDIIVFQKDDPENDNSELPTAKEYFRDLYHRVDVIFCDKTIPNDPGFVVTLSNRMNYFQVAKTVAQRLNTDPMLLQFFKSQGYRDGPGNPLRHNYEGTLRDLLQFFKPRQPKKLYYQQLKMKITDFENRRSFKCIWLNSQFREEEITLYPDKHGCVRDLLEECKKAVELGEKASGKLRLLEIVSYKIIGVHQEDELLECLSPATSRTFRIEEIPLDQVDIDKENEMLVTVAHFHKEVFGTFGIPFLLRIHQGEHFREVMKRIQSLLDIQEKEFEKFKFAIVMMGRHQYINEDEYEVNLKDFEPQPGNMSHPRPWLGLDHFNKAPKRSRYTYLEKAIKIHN
Sequence of UniProt O00487 (O00487 whole entry): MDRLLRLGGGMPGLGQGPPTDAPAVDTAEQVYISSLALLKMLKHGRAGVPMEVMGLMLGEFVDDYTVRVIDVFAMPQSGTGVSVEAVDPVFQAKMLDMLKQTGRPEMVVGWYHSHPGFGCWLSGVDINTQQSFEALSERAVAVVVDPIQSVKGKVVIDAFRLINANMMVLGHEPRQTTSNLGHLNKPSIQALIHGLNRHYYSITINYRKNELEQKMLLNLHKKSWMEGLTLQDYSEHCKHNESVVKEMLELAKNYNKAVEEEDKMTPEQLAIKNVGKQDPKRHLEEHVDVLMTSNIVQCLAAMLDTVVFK

CC(C)n1nccc1NC(=O)CCl
inactive: USP42 -0.0446 | USP46 0.0362 | USP47 -0.313 | USP48 -0.375 | USP5 0.00439 | USP54 0.614 | USP7 -0.278 | USP8 -0.493 | USP9X -0.225 | UniProt O00487 -0.188
